Results: PubChem BioAssay (NCATS)
Results filed as inconclusive are left out. Active and inactive are the calls of the source. Unless noted, the rule behind the calls is not given here.

Columns and labels:
[1] = qHTS Assay for Identifying Gametocytocidal Compounds (AID 743244; active = well fitted curve in the direction sought with a large enough effect; an effect the other way counts as inactive or inconclusive; note: potency is the fitted concentration of half-maximal effect;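 for max response: % is set by controls: 0 for no effect and ±100 for the full control effect; actives lower the fluorescent signal which means gametocytes are killed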); conditions: P. falciparum 3D7 stage III-V gametocytes, alamarBlue, 72 h; max response: stronger effect = lower value
In short: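 Stage III-V P. falciparum 3D7 gametocytes, 20,000 per well, were exposed to compounds for 72 h at 37C, 5% CO2. AlamarBlue was then added for 24 h and viability was read as fluorescence at Ex 525/Em 598 nm.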

[2] = qHTS profiling of the MIPE4 collection as inhibitors of Plasmodium falciparum (3D7) proliferation (AID 743344);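 note: scaled between DMSO vehicle wells and 0.29 µM artemisinin as full inhibition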; conditions: P. falciparum 3D7 in erythrocytes, SYBR Green DNA fluorescence, 72 h; at 28.5 µM (top of the series) unless noted
In short: (§1)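 Erythrocytes infected with P. falciparum (0.3% parasitemia, 2.5% hematocrit) incubated with compounds 72 h at 37 C, 5% CO2. Lysis with saponin/Triton buffer containing SYBR Green I, overnight at room temperature in the dark; DNA fluorescence (485/535 nm) normalised to 0.29 uM artemisinin and DMSO.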

[3] = qHTS profiling of the MIPE4 collection as inhibitors of Plasmodium falciparum (DD2) proliferation (AID 743345); conditions: P. falciparum Dd2 in erythrocytes, SYBR Green DNA, 72 h; at 28.5 µM (top of the series) unless noted
In short: as §1

[4] = qHTS profiling of the MIPE4 collection as inhibitors of Plasmodium falciparum (DD2) proliferation (Rep 2) (AID 743346); conditions: P. falciparum Dd2 in erythrocytes, SYBR Green DNA, 72 h; at 28.5 µM (top of the series) unless noted
In short: as §1

[5] = qHTS profiling of the MIPE4 collection as inhibitors of Plasmodium falciparum (HB3) proliferation (AID 743347);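 note: plate controls were DMSO vehicle wells for no effect and artemisinin wells for full effect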; conditions: P. falciparum HB3 in erythrocytes, SYBR Green DNA, 72 h; at 28.5 µM (top of the series) unless noted
In short: as §1

[6] = High-throughput drug toxicity screening in the BPDCN cell line Gen2.2 (AID 1224824); conditions: Gen2.2 BPDCN cells; at 45.8 µM (top of the series) unless noted;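 note: cells exposed to compounds for 48 h before reading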
In short: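 Gen2.2 cells, 500 per well in phenol red-free RPMI with 10% FBS, exposed to compounds 48 h at 37 C, 5% CO2; viability by CellTiter-Glo luminescence. Percent activity scaled to DMSO (100%) and 9.2 uM bortezomib final (0%).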

[7] = High-throughput drug toxicity screening in the BPDCN cell line Cal-1 (AID 1224825); conditions: Cal-1 BPDCN cell viability, qHTS; at 45.8 µM (top of the series) unless noted
In short: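 Exponentially growing Cal-1 cells, 500 per well in phenol red-free RPMI with 10% FBS, were exposed to compounds for 48 h at 37 °C, 5% CO2. Viability was read by CellTiter-Glo luminescence and normalised to DMSO (100%) and 9.2 uM bortezomib (0%).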

[8] = qHTS assay for measurement of the activity of small molecule inhibitors on Zika virus induced Caspase-3 activity in human iPSC derived neural progenitor cells (hNPCs) (AID 1224857; active = well fitted curve in the direction sought with a large enough effect; an effect the other way counts as inactive or inconclusive; note: nearly all actives have a fitted effect of over 65% in size; note: potency is the fitted concentration of half-maximal effect)
In short: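 Human iPSC-derived neural progenitor cells pretreated 1 hr with compounds, then infected with Zika virus (2 FFU/cell) for 6 hours at 37 C. Caspase-3/7 measured by Caspase-Glo luminescence; % inhibition calculated from induction scaled to uninfected (0%) and infected (100%) wells.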

[9] = qHTS assay for measurement of the activity of small molecule inhibitors on Zika virus induced Caspase-3 activity in human astrocytoma cells (AID 1224859; active = well fitted curve in the direction sought with a large enough effect; an effect the other way counts as inactive or inconclusive;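 note: plate controls were ZIKV-infected untreated cells for no effect and uninfected cells for full effect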)
In short: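 SNB-19 astrocytoma cells, 250/well, pretreated 1 h with compounds, then Zika virus at 2 FFU/cell for 6 h at 37 C; Caspase-Glo 3/7 luminescence after 30 min; percent inhibition normalised to uninfected and infected controls.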

[10] = qHTS profiling for inhibitors of Plasmodium falciparum (3D7) proliferation (AID 743322);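 note: infected erythrocytes exposed to compound for 72 h before lysis; 100% = DMSO vehicle wells and 0% = 0.29 µM artemisinin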; conditions: P. falciparum 3D7 proliferation; at 28.7 µM (top of the series) unless noted
In short: as §1

[11] = qHTS profiling for inhibitors of Plasmodium falciparum (DD2) proliferation (AID 743323); conditions: lower = more inhibition; at 28.7 µM (top of the series) unless noted
In short: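 Parasite proliferation measured via DNA-dye fluorescence, as uninfected erythrocytes lack DNA. Cultures at 0.3% parasitemia and 2.5% hematocrit incubated 72 h with compound; signal scaled between vehicle and 0.29 uM artemisinin wells.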

[12] = qHTS profiling for inhibitors of Plasmodium falciparum (HB3) proliferation (AID 743324; active = well fitted curve in the direction sought with a large enough effect; an effect the other way counts as inactive or inconclusive;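 note: 100% = DMSO vehicle wells and 0% = artemisinin-treated control wells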); conditions: Plasmodium falciparum HB3 blood-stage proliferation; at 28.7 µM (top of the series) unless noted
In short: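 P. falciparum HB3 grown in erythrocytes (0.3% parasitemia, 2.5% hematocrit final) with compound for 72 h at 37 C, 5% CO2. Parasite DNA detected by SYBR Green after saponin/triton lysis overnight; normalized to 0.29 uM artemisinin and DMSO.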

| Structure (SMILES) | max response [1] | parasite growth, % of DMSO control [2] [%] | parasite growth remaining, % of DMSO control (lower = more inhibition) [3] [%] | parasite growth, % of control (lower = inhibition) [4] [%] | growth, % of control [5] [%] | cell viability, % of control (lower = more cytotoxic) [6] [%] | viability (% of control) [7] [%] | Potency [8] | Potency [9] | Potency [1] | remaining parasite growth % (stronger effect = lower value) [10] [%] | activity, percent of control [11] [%] | remaining proliferation (% of control), lower = more inhibition [12] [%] |
| --- | --- | --- | --- | --- | --- | --- | --- | --- | --- | --- | --- | --- | --- |
| NCC1CCC(C(=O)O)CC1 (stereo unspecified) | -0.776% (inactive) | 428 | 105 | 104 | 159 | 110 | 115 | inactive | inactive | – | – | – | – |
| CCNC(=O)c1noc(-c2cc(C(C)C)c(O)cc2O)c1-c1ccc(CN2CCOCC2)cc1 | – | 5.56 | 7.71 | 9.57 | 4.24 | 14.2 | 7.68 | inactive | inactive | 46.9 nM (active) | 0.155 | 0.689 | – |
| Nc1ncnc2c1c(-c1cccc(OCc3ccccc3)c1)cn2C1CC(CN2CCC2)C1 (stereo unspecified) | – | 31.5 | 30.5 | 21.6 | – | 26.4 | 44.4 | inactive | inactive | – | – | – | – |
| CCCCN(CCCC)CC(O)c1cc(Cl)cc2c1-c1ccc(Cl)cc1C2=Cc1ccc(Cl)cc1 (stereo unspecified) | – | 8.66 | 7.19 | 11.5 | 11.8 | 27 | 63 | inactive | inactive | 59 nM (active) | – | – | – |
| CC[C@H](C)n1cc(C)c2c(C(=O)NCc3c(C)cc(C)[nH]c3=O)cc(-c3ccc(N4CCNCC4)nc3)cc21 | – | 4.84 | 8.83 | 8.77 | – | 133 | 39.5 | inactive | inactive | – | – | – | – |
| COc1ccc(CCN(C)CCCOc2ccc(S(=O)(=O)c3[nH]c4ccccc4c3C(C)C)cc2)cc1OC | – | – | 26.3 | 16.3 | 42.9 | 14.1 | 9.08 | inactive | inactive | – | -1 | 1.03 | -1.05 |
| CC=C1C2C=C(C)CC1(N)c1ccc(=O)[nH]c1C2 (stereo unspecified) | – | 100 | 19.1 | – | – | 164 | 128 | inactive | inactive | – | – | – | – |
| CC1C(=O)OC2C(O)C34C5CC(C(C)(C)C)C36C(OC(=O)C6O)OC4(C(=O)O5)C12O (stereo unspecified) | – | 93.4 | 94.5 | 85.6 | 83.4 | 158 | 16.8 | inactive | inactive | – | – | – | – |
| C[C@@H](N)c1ccc(C(=O)Nc2ccnc3[nH]ccc23)cc1 | – | 49.7 | 78.2 | 49.3 | 67.7 | 6.34 | 12.2 | 26400 nM (active) | inactive | – | – | – | – |
| CN1CCC(COc2cnc(-c3cccc(Cn4nc(-c5cccc(C#N)c5)ccc4=O)c3)nc2)CC1 | – | 10.4 | 10.5 | 15.3 | 4.54 | 92.7 | 5.37 | inactive | inactive | – | – | – | – |
| CC(=O)O[C@]1(C(C)=O)CC[C@H]2[C@@H]3C=C(Cl)C4=CC(=O)[C@@H]5C[C@H]5[C@]4(C)[C@@H]3CC[C@@]21C | – | 21.6 | 22.5 | 18.7 | 20.1 | 42.4 | 18 | inactive | inactive | – | – | – | – |
